Source: PubChem (several laboratories)
CYP2C19 inhib – inhibitors of human CYP2C19 | CYP2C19 Supersomes, luciferin-H EGE luminescence, 30 min | P33261 | 21% of 96,000 active | inhibition, % at 5 µM;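 active means CYP2C19 inhibition above a set limit at 5 µM in the primary screen, cut at about 50% in these data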;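 further: plate controls were negative control wells for no effect and 2.5 mM tranylcypromine positive control for full effect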
E-sel TNF inh – TNF alpha driven E-selectin expression inhibition. HUVEC TNFa-induced E-selectin immunofluorescence, high content. inhibition, % at 2 µM. 0.71% of 120,000 active;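 active means inhibition above the batch mean plus 3 SD, and confirmed as a hit on visual image review, cut at about 43% in these data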;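 further: 0% = TNF-stimulated DMSO wells and 100% = unstimulated control wells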
CYP2C9 inhib – blocks human cytochrome P450 2C9. CYP2C9 Supersomes, luciferin-H conversion, luminescence. P11712. inhibition, % at 5 µM. 20% of 96,000 active;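 active means blocking of liver enzyme CYP2C9 beyond about 50% at 5 µM, limit read from the data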
Target sequence (P11712 whole entry, looked up): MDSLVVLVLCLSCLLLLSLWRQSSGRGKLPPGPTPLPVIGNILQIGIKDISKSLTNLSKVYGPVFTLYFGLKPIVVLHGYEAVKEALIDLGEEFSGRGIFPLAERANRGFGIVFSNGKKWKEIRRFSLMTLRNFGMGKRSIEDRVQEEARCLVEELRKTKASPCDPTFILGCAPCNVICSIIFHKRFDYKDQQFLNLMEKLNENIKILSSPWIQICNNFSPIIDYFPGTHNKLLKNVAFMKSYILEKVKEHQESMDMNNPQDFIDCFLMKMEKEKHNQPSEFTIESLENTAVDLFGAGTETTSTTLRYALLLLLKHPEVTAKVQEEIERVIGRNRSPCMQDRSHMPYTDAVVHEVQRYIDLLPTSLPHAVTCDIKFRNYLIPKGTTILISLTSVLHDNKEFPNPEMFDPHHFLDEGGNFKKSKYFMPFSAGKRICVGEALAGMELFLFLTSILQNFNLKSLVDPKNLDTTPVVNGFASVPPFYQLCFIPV
cytoskel mod – cytoskeleton assembly modification | HUVEC TNFa F-actin phalloidin imaging, high content | inhibition, % at 2 µM | 0.18% of 91,000 active | AID 836;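 active means inhibition above the batch mean plus 3 SD and confirmed as a hit by visual image inspection, cut at about 30% in these data, passing the limit was not always enough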
CYP2C9 activ – activators of human CYP2C9 | P11712 | recombinant CYP2C9, luciferin-H conversion, luminescence; active compounds read high; factor 1 = untreated enzyme, 0 = blocked | activation factor at 5 µM | 1.4% of 96,000 active | AID 1024;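 active means activation factor of 2 or more for CYP2C9 at a 5 µM dose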;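 further: 0 = sulfaphenazole-blocked wells and 1 = vehicle-only wells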
CYP2C19 activ – increases human CYP2C19 enzyme activity; P33261; 96,000 tested, under 10 active; activation factor at 5 µM; recombinant CYP2C19, luciferin-H EGE luminescence; active compounds read high; 0 = fully inhibited enzyme, 1 = untreated enzyme;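 active means activation factor of at least 2 at 5 µM in the primary screen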;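 further: 0 = wells with 2.5 mM tranylcypromine and 1 = vehicle-only wells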
An asterisk follows results filed as active; / = not tested or not shown. Hits are enriched below; roughly 22% of the tested compounds scored in any of these assays.

SMILES	CYP2C19 inhib	E-sel TNF inh	CYP2C9 inhib	cytoskel mod	CYP2C9 activ	CYP2C19 activ
Cc1ccc(S(=O)(=O)Cc2ccc(C(=O)N3CCN(Cc4ccccc4)CC3)o2)cc1	41	-9	92*	/	0.1	0.6
Cc1nc(SCC(=O)N2c3ccccc3Sc3ccccc32)n[nH]1	60*	-17	36	12	0.6	0.4
COc1ccc(C(C)=O)cc1CSc1nnc(C)n1-c1ccccc1	/	1	/	/	/	/
Cc1ccccc1Cn1ccc(NC(=O)c2cnn3cccnc23)n1	45	20	50*	3	0.5	0.5
N#CC(C(=O)NCc1ccccc1)c1nc2ccccc2nc1N1CCCC1 (stereo not drawn)	20	/	32	13	0.7	0.8
CCS(=O)(=O)N1CCN(C2Cc3ccccc3C2)CC1	14	/	-5	0	1.1	0.9
CC(C)(CN1CCCCC1)NS(=O)(=O)c1ccc(Cl)cc1	55*	-35	-6	-19	1.1	0.5
CCCc1cc(O)c2c(C)cc(=O)oc2c1	/	0	/	-2	/	/
COc1cc(OC)cc(-c2cc(N)n(S(=O)(=O)Cc3ccccc3)n2)c1	43	4	87*	-2	0.1	0.6
CCn1c(SCC(=O)Nc2ccc3c(c2)OCCO3)nnc1-c1ccco1	15	-21	21	2	0.8	0.8
Cc1nn(CC(=O)Nc2ccccc2)c(=O)c2ccccc12	73*	7	38	/	0.6	0.3
CC1=C(C(=O)OC2CCCCC2)C(c2ccc(C)o2)C2=C(CCCC2=O)N1 (stereo not drawn)	42	-19	60*	-29	0.4	0.6
Cc1nnc(NC(=O)CSc2nc3ccccc3o2)s1	/	-9	/	-9	/	/
CCOC(=O)CSc1nnc(CSc2nc3ccccc3c(=O)[nH]2)n1-c1ccccc1	21	-22	48	12	0.5	0.8
CN(C)S(=O)(=O)N(CC(=O)N1CCOCC1)c1ccccc1	-9	-14	-6	-27	1.1	1.1
CC(C)N(Cc1nc(-c2ccccc2)no1)C(=O)C1CCCCC1	85*	21	81*	/	0.2	0.2
CC1c2nc3ccccc3n2C(CC(=O)NCc2ccccn2)C(=O)N1Cc1ccccc1 (stereo not drawn)	80*	-2	7	/	0.9	0.2
N#Cc1ccc(NC(=O)CCc2ccc(S(=O)(=O)N3CCOCC3)cc2)cc1	15	21	70*	3	0.3	0.8
Cn1c(NC(=O)c2ccccc2)c(-c2ccccn2)c(=O)c2ccccc21	-11	-4	28	0	0.7	1.1
Cc1cc(C(F)F)n2ncc(C(=O)NCCc3ccccc3Cl)c2n1	74*	1	10	4	0.9	0.3
CC(NC(=O)c1ccco1)C(c1cccs1)N1CCOCC1 (stereo not drawn)	64*	/	33	0	0.7	0.4
CCS(=O)(=O)N1Cc2ccccc2CC1C(=O)Nc1nc2ccccc2s1 (stereo not drawn)	/	9	/	/	/	/
CC(=O)OCCCN1C(=O)c2ccc(Br)cc2C1=O	57*	-102	-2	/	1	0.4
COc1ccc(C(=O)N2CCCC(C(=O)N3CCCCCC3)C2)cc1 (stereo not drawn)	44	-9	10	-3	0.9	0.6
c1ccc(N2CCN(c3cnccn3)CC2)nc1	42	/	-3	4	1	0.6
SMILES	CYP2C19 inhib	E-sel TNF inh	CYP2C9 inhib	cytoskel mod	CYP2C9 activ	CYP2C19 activ
COC(=O)C1C(=O)c2c([nH]c(C(=O)OC3CCCCC3)c2C)CC1C (stereo not drawn)	-23	-36	6	/	0.9	1.2
O=C(NCCSCc1ccc(Cl)cc1Cl)c1ccc(CN2CCOCC2)cc1	49	6	81*	5	0.2	0.5
O=C(Oc1ccc(-c2nnco2)cc1)N1CCOCC1	/	23	/	0	/	/
O=C(CCSc1nc2ccccc2o1)N1CCOCC1	/	-27	/	2	/	/
CCCN1CCC(NC(=O)Nc2ccccc2C(=O)OC)CC1	-4	4	6	-9	0.9	1
COc1ccccc1-c1nnc(SCC(=O)NC2CCCCC2)o1	54*	/	-93	-14	1.9	0.5
Cn1c(SCc2nc(-c3ccc(Cl)cc3)no2)nnc1-c1ccco1	60*	24	56*	-10	0.4	0.4
COc1ccc(Cl)cc1C(=O)Nn1c(C)nc2ccccc2c1=O	57*	/	52*	/	0.5	0.4
N#Cc1c(NC(=O)CSc2ncnc3sccc23)oc(-c2ccco2)c1-c1ccco1	26	-9	84*	6	0.2	0.7
CCc1cc(OCCCCNCc2ccccc2)ccc1Cl	/	-8	/	/	/	/
O=S(=O)(c1cnccc1N1CCN(/N=C/c2ccc(Cl)cc2)CC1)N1CCCCC1	33	19	60*	-11	0.4	0.7
COc1cccc2cc(C(=O)N3CCc4ccccc43)c(=O)oc12	68*	12	14	-4	0.9	0.3
CCOC(=O)c1ccccc1NC1CC(=O)N(c2ccccc2C)C1=O (stereo not drawn)	80*	4	76*	-1	0.2	0.2
Cn1c(CN2CCCC2)c(C#N)c2ccccc21	/	-21	/	/	/	/
CSc1ncccc1C(=O)Nc1ccc(F)c(F)c1F	/	34	/	/	/	/
CCC(c1c(C)[nH]oc1=O)c1c(C)[nH]oc1=O	0	/	10	-18	0.9	1
Cc1ccc(-c2nc3ncccn3c2Nc2ccc3c(c2)OCCO3)cc1	-10	-1	-5	/	1	1.1
CCOC(=O)CNC(c1ccccc1)c1cc(Br)ccc1NC(=O)OCC (stereo not drawn)	31	-39	56*	-13	0.4	0.7
O=C(CSCc1ccccc1)NNC(=S)Nc1cccc(Cl)c1Cl	10	29	87*	12	0.1	0.9
Cc1ccc2cc(C(c3nnnn3CC3CCCO3)N3CCc4ccccc4C3)c(=O)[nH]c2c1 (stereo not drawn)	42	14	71*	2	0.3	0.6
CCOc1ccc2[nH]c(C)c(CN3CCOCC3)c(=O)c2c1	3	/	6	76*	0.9	1
N#CCSc1nc2c(sc(=S)n2Cc2ccco2)c(=O)n1-c1ccc(F)cc1	64*	-1	71*	0	0.3	0.4
CC1=C(C)CC(C(=O)c2ccc(C)cc2)C(C(=O)O)C1 (stereo not drawn)	-12	48	-17	/	1.2	1.1
Cc1ccccc1S(=O)(=O)Cc1ccc(C(=O)O)o1	-16	13	-13	/	1.1	1.2
COC(=O)c1cccc(NC(=O)Cn2nnc3ccccc32)c1	64*	/	96*	54	0	0.4
Cc1nc2ccc(NS(=O)(=O)c3ccc(C)c(C)c3)cc2s1	33	3	77*	-17	0.2	0.7
CCOC(=O)C1=C(C)NC(=O)NC1c1ccc2c(c1)OCO2 (stereo not drawn)	43	-27	32	-2	0.7	0.6
CCC(Sc1nc2c(c(=O)[nH]1)CCC2)C(=O)Nc1cccc(OC)c1 (stereo not drawn)	23	-16	62*	/	0.4	0.8
